Consider 32 compounds from PubChem BioAssay (Tox21).

Assay [1] in a line: qHTS assay to identify small molecule agonists of the sonic hedgehog signaling (Shh) pathway (AID 1259368). Further: nearly all actives have a fitted effect of over 15% in size. Further: potency means the concentration at half of the fitted maximal effect. In outline: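 NIH/3T3-derived 3T3Gli1-Luc cells with stably integrated Gli1-driven firefly luciferase, 2,000 cells/well, compounds added after 4 hr. Incubated 24 hr at 37C, 5% CO2; luminescence read after 30 min with luciferase reagent at room temperature.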
(In qHTS, concentration-response curves come from the screen itself.)

Assay [2] can be described thus: qHTS assay to identify small molecule antagonists of the sonic hedgehog signaling (Shh) pathway (AID 1259369). Further: nearly all actives have a fitted effect of over 45% in size. Further: potency means the concentration at half of the fitted maximal effect. A digest of the protocol:
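NIH/3T3-derived Gli1-Luc reporter cells plated 4 h, dosed with compound, then stimulated with conditioned medium for 24 h at 37 C. Firefly luciferase luminescence read after 30 min with detection reagent at room temperature.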

In assay [3] the target is Estrogen receptor beta (Homo sapiens) (UniProt Q92731). As to the kind of experiment: qHTS assay to identify small molecule agonists of the estrogen receptor beta (ER-beta) signaling pathway (AID 1259377; active means well fitted activation curve with a large enough effect in the signal ratio in the repeat runs, not every such curve was filed as active; the % refers to the signal ratio; further: potency means the concentration at half of the fitted maximal effect). In outline: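 A UAS-controlled beta-lactamase reporter in ER-beta-UAS-bla HEK293T cells reports receptor activation. Compounds act for 16 hr at 37C in 2% charcoal-stripped serum, and a FRET substrate is read by fluorescence after 2 hours.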
Chain of Estrogen receptor beta (Homo sapiens) (Q92731 whole entry, looked up): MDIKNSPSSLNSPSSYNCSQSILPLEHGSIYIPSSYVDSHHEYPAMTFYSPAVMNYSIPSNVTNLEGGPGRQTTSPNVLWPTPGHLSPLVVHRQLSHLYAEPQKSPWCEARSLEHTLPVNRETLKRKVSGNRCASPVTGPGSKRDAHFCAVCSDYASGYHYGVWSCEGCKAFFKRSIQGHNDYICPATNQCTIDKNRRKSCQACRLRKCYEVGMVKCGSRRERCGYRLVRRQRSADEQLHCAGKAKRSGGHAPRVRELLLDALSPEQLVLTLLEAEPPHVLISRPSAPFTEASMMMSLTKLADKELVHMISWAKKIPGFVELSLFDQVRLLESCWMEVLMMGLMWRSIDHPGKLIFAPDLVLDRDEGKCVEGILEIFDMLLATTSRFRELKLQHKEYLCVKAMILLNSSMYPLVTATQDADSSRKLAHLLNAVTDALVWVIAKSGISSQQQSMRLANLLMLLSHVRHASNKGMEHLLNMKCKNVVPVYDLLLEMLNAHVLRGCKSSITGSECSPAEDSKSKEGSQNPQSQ

A short description of assay [4]: qHTS assay to identify small molecule agonists of the androgen receptor (AR) signaling pathway in the presence of an antagonist - cell viability counter screen (AID 1259379; active means well fitted curve in the direction sought with a large enough effect in the repeat runs; an effect the other way counts as inactive or inconclusive; further: nearly all actives have a fitted effect of over 25% in size; further: potency means the concentration at half of the fitted maximal effect). In outline:
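MDA-kb2 cells (MMTV-luciferase, AR/GR), 3,000/well, 5 h attachment, then 3.0 µM nilutamide (final) and compounds at 15 concentrations. Viability by CellTiter-Fluor fluorescence after 16 h at 37 °C, 0% CO2, in the reporter wells.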

Assay [5] can be described thus: qHTS assay to identify small molecule antagonists of the estrogen receptor beta (ER-beta) signaling pathway - cell viability counter screen (AID 1259382; active means well fitted curve in the direction sought with a large enough effect in the repeat runs; an effect the other way counts as inactive or inconclusive; further: nearly all actives have a fitted effect of over 55% in size; further: potency means the concentration at half of the fitted maximal effect). A digest of the protocol:
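ER-beta-UAS-bla HEK293T cells in 2% charcoal-stripped FBS medium, treated with compound plus 1 nM 17-beta-estradiol for 16 h at 37C. Viability read by CellTiter-Glo luminescence after 30 min at room temperature in the same wells.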

Assay [6] has as its target Estrogen receptor (Homo sapiens) (UniProt P03372). Kind of assay: qHTS assay to identify small molecule agonists of the estrogen receptor alpha (ER-alpha) signaling pathway in the presence of an antagonist (AID 1259383). Further: nearly all actives have a fitted effect of over 15% in size. Further: potency means the concentration at half of the fitted maximal effect. On activation: top concentration of the series differs between compounds. A digest of the protocol: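 VM7Luc4E2 cells express endogenous full-length ER-alpha with an ERE-luciferase reporter and were hormone-deprived for 5 days. Compounds at 15 concentrations were added with 10.0nM ICI-182,780 for 22hr at 37C. Luminescence was read with ONE-Glo.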

The nature of assay [7]: qHTS assay to identify small molecule agonists or antagonists of the thyroid stimulating hormone receptor (TSHR) signaling pathway - wild type cell line counter screen (AID 1259384). A digest of the protocol: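 Wild-type HEK293 cells were plated 18 h at 37 C/5% CO2, pin-dosed with compound plus Ro20-1724 medium, held 30 min at room temperature, then given cAMP-d2 and anti-cAMP-cryptate; fluorescence was read after 1 h. Fifteen concentrations, triplicate.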

Assay [8] has as its target Estrogen receptor beta (Homo sapiens) (UniProt Q92731). Kind of assay: qHTS assay to identify small molecule antagonists of the estrogen receptor beta (ER-beta) signaling pathway (AID 1259378; active means well fitted inhibition curve with a large enough effect in the signal ratio in the repeat runs, not every such curve was filed as active; the % refers to the signal ratio). In outline:
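ER-beta-UAS-bla HEK293T (GripTite) cells in 2% charcoal-stripped FBS medium were preincubated 6 hr at 37C, dosed with compound, then stimulated with 1 nM E2 (final) for 16 hr; beta-lactamase reporter read by B/G FRET fluorescence after 2 hr substrate loading.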

A short description of assay [9]: qHTS assay to identify small molecule agonists of the estrogen receptor beta (ER-beta) signaling pathway - cell viability counter screen (AID 1259380; active means well fitted curve in the direction sought with a large enough effect in the repeat runs; an effect the other way counts as inactive or inconclusive; further: nearly all actives have a fitted effect of over 30% in size; further: potency means the concentration at half of the fitted maximal effect). A digest of the protocol: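 ER-beta-UAS-bla HEK293T cells in medium with 2% charcoal-stripped FBS, pre-incubated 6 hr, then treated 16 hr at 37C. Cytotoxicity read in the same wells by CellTiter-Glo luminescence after 30 min at room temperature.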

Assay [10] has as its target Androgen receptor (Homo sapiens) (UniProt P10275). As to the kind of experiment: qHTS assay to identify small molecule agonists of the androgen receptor (AR) signaling pathway in the presence of an antagonist (AID 1259381). Further: nearly all actives have a fitted effect of over 15% in size. In outline:
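MDA-kb2 cells carrying MMTV-luciferase (AR/GR responsive), 3,000 cells/well, co-treated with 3.0 uM nilutamide final. Compounds at 15 concentrations, 16 hr at 37C without CO2. Luciferase luminescence read after 30 min with ONE-Glo.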

Where “and” joins values, the source holds several entries; their conditions need not be identical. Equal values may be shown once. Records with an inconclusive call do not appear. More than one record can exist for a structure, and the calls need not agree. Calls of active or inactive are those of the source. Unless noted, the call rests on the fitted dose curve.

Chain of Androgen receptor (Homo sapiens) (P10275 whole entry, looked up): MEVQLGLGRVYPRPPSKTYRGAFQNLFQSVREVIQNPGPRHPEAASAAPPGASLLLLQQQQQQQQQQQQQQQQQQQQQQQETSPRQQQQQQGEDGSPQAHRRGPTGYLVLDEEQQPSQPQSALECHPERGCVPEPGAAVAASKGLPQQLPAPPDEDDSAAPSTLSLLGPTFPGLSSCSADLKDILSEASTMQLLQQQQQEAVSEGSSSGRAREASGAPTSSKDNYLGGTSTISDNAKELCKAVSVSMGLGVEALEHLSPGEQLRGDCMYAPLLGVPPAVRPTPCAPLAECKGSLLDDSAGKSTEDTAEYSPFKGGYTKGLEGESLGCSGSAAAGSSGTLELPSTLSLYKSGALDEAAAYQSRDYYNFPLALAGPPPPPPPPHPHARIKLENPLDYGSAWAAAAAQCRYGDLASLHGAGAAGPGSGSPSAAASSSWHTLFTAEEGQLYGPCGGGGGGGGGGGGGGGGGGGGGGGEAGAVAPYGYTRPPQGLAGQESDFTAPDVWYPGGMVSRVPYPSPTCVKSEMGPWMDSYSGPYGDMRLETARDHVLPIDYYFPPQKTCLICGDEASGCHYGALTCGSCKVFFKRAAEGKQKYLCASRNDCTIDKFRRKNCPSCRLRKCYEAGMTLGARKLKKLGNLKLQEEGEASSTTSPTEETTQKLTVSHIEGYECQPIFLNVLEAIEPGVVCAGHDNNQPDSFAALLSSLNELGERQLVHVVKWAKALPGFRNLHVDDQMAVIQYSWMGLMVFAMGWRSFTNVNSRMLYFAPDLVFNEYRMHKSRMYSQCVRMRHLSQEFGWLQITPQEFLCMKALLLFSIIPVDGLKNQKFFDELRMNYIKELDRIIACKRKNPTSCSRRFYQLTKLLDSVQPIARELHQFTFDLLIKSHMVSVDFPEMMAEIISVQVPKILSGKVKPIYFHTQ
Chain of Estrogen receptor (Homo sapiens) (P03372 whole entry, looked up): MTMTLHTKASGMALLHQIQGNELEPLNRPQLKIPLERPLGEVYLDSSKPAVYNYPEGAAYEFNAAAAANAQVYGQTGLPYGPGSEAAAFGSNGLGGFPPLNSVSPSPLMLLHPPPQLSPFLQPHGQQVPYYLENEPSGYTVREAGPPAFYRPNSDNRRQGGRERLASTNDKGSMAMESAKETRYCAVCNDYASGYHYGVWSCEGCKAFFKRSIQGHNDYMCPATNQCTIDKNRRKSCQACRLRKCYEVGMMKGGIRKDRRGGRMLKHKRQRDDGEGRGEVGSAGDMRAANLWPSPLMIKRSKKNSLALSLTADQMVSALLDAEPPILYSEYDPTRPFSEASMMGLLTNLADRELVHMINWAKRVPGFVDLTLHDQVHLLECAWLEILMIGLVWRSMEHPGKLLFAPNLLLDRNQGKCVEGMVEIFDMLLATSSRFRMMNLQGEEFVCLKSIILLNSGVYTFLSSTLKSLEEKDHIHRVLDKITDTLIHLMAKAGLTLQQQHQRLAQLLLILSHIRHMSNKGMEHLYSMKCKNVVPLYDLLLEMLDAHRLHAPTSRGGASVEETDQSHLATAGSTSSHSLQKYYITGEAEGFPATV

Turning to `CCOC(=O)C(C)OC(=O)c1cc(Oc2ccc(C(F)(F)F)cc2Cl)ccc1[N+](=O)[O-]` (stereo not drawn), the Potency result in [1], in assay [2], in [3], in assay [4], in [5] and in assay [6] was “inactive” each time. In assay [7], the compound was called inactive.

With `O=C(CCl)c1ccccc1`, the Potency entry in assay [1], in [8] and in assay [5] was “inactive” in each case. In addition, the call in assay [7] was inactive.

Regarding `CCCCCCCCC(=O)NCc1ccc(O)c(OC)c1`, the Potency entry in [1], in assay [4], in assay [9], in assay [5] and in assay [6] was “inactive” in each case. For the same compound, the Potency in assay [2] is 12.2 µM (active) and inactive. Moreover, the compound was called inactive in assay [7].

As for `Oc1cc(Cl)ccc1Cl`, the Potency entry in assay [1], in [2], in assay [4], in [9] and in [5] was “inactive” throughout. In addition, the outcome in [7] was inactive.

Turning to `CCN(CC)C(=O)/C(Cl)=C(\C)OP(=O)(OC)OC`, the Potency result in assay [1], in assay [2], in assay [4], in assay [10], in assay [5] and in assay [6] was “inactive” each time. In addition, the result in assay [7] was inactive.

Take `c1ccc(-c2cccc(-c3ccccc3)c2)cc1`: the Potency result in assay [1], in [2], in assay [5] and in assay [6] was “inactive” each time. Besides, the outcome in [7] was inactive.

As to `C[C@]12CCC(=O)C(O)=C1CC[C@@H]1[C@@H]2CC[C@]2(C)C(=O)CC[C@@H]12`, the Potency result in assay [1], in assay [5] and in assay [6] was “inactive” throughout.

Consider `C1=Cc2cccc3cccc1c23`, for which the Potency result in [1], in assay [2], in assay [4], in [9] and in assay [5] was “inactive” each time. Besides, the outcome in assay [7] was inactive.

Turning to `CCCCCCOC(=O)c1ccccc1C(=O)OCCCCCC`, the Potency entry in assay [1], in [2], in [9], in assay [5] and in assay [6] was “inactive” throughout. Moreover, in assay [7], the outcome was inactive.

For `Oc1c(Cl)c(Cl)c(Cl)c(Cl)c1Cl`, the Potency entry in assay [1], in [2], in assay [5] and in [6] was “inactive” throughout. Besides, in assay [7], the compound was classed as inactive.

Consider `CCCCC(CC)COC(=O)c1ccc(C(=O)OCC(CC)CCCC)c(C(=O)OCC(CC)CCCC)c1` (stereo not drawn), for which the Potency result in assay [1], in assay [2], in assay [4], in assay [9], in assay [10] and in assay [5] was “inactive” in each case. In addition, the result in assay [7] was inactive.

Turning to `NNC(=S)NN`, the Potency result in assay [1], in [3], in [5] and in assay [6] was “inactive” each time. Further, in [2], the Potency was 28.1 µM (active) and 24.3 µM (active). In addition, the compound was classed as inactive in assay [7].

Turning to `Cc1ccc(N)c(N)c1`, the Potency in assay [1] was 1.73 µM (active) and 1.54 µM (active); in assay [2], 24.4 µM (active). The Potency result in assay [3], in [9] and in assay [5] was “inactive” each time. Also, the call in [7] was inactive.

`c1cc(OCC2CO2)ccc1Cc1ccc(OCC2CO2)cc1` (stereo not drawn): the Potency entry in [1], in assay [10] and in assay [6] was “inactive” each time. Besides, the Potency in assay [2] is 19.4 µM (active) and 21.7 µM (active); in [9], 48.6 µM (active); in assay [5] it was 48.8 µM (active) and inactive. For the same compound, the result in assay [7] was inactive.

In the case of `C=C(C)[C@H]1Cc2c(ccc3c2O[C@@H]2COc4cc(OC)c(OC)cc4[C@@H]2C3=O)O1`, the Potency entry in [1], in assay [9], in assay [10] and in assay [5] was “inactive” in each case. Besides, the Potency in assay [2] is 19.6 nM (active) and 5.45 µM (active) and inactive. Further, the compound was called inactive in assay [7].

For the compound `Nc1ccc(-c2ccccc2)cc1`, the Potency result in assay [1], in [8] and in assay [5] was “inactive” throughout. Further, the Potency was 17.7 µM (active) and inactive in assay [2]; 8.87 µM (active) and 9.69 µM (active) in assay [6]. Also, in assay [7], the result was inactive.

For `NCc1cccnc1`, the Potency entry in assay [1], in assay [2], in assay [4], in [5] and in [6] was “inactive” each time. The call in [7] was inactive.

As for `CCCCCCCCOC(=O)c1ccccc1C(=O)OCCCCCCCC`, the Potency result in [2], in [3], in [8], in [4], in [9] and in assay [10] was “inactive” in each case. Further, the Potency result in assay [5] and in [6] was “inactive” throughout. The outcome in [7] was inactive.

For the compound `Oc1cc(Cl)ccc1Oc1ccc(Cl)cc1Cl`, the Potency entry in assay [1] and in assay [3] was “inactive” in each case. Further, the Potency in assay [2] was 5.58 µM (active); in [4] it was 27.9 µM (active); in assay [5], 41.8 µM (active).

`Oc1ccc(-c2ccccc2)cc1`: the Potency result in [1], in assay [2], in assay [5] and in [6] was “inactive” throughout. Moreover, the call in assay [7] was inactive.

Regarding `ClC1C(Cl)C(Cl)C(Cl)C(Cl)C1Cl` (stereo not drawn), the Potency entry in [1], in assay [2], in assay [8], in [4] and in assay [5] was “inactive” in each case. Besides, the compound was classed as inactive in assay [7].

Turning to `CC(C)=CC1C(C(=O)OCc2coc(Cc3ccccc3)c2)C1(C)C` (stereo not drawn), the Potency result in [1], in [4], in assay [5] and in assay [6] was “inactive” in each case. Further, the Potency in assay [2] was 24.4 µM (active) and 30.6 µM (active). In addition, in [7], the call was inactive.

Turning to `Clc1nc(Cl)nc(Cl)n1`, the Potency result in assay [1], in assay [2], in [9], in assay [5] and in [6] was “inactive” throughout.

Turning to `CCCCNC(=O)n1c(NC(=O)OC)nc2ccccc21`, the Potency entry in [1], in [8], in assay [9], in [10], in assay [5] and in assay [6] was “inactive” each time. In assay [2], the Potency is 30.5 µM (active) and inactive. For the same compound, the call in [7] was inactive.

As for `O=P(O)(O)CCCl`, the Potency entry in assay [1], in assay [2], in assay [4], in [9], in [5] and in assay [6] was “inactive” each time. Also, the call in [7] was inactive.

As for `O=C(O)C(F)(F)C(F)(F)C(F)(F)C(F)(F)C(F)(F)C(F)(F)C(F)(F)F`, the Potency entry in [1], in assay [2], in assay [3], in assay [4] and in assay [5] was “inactive” throughout. Also, the Potency in assay [9] was 30.6 µM (active) and 24.3 µM (active). Moreover, the outcome in assay [7] was inactive.

For the compound `C[C@]12CCC(=O)C[C@@H]1CC[C@@H]1[C@@H]2CC[C@]2(C)[C@@H](O)CC[C@@H]12`, the Potency in [2] was 17 µM (active) and 13.7 µM (active); in assay [3], 853 nM (active) and 546 nM (active); in assay [9], 13.5 µM (active) and 12.2 µM (active).

For the compound `O=C(Nc1ccc(Br)cc1)c1cc(Br)cc(Br)c1O`, the Potency was 13.7 µM (active) and 13.3 µM (active) in assay [2]; 19.3 µM (active) and 29.8 µM (active) in assay [9]; 24.3 µM (active) in [5]; 2.42 µM (active) and inactive in [6]. Further, in assay [3], the Potency result was “inactive”. For the same compound, the compound was classed as inactive in assay [7].

For `O=C(O)CC[N+](=O)[O-]`, the Potency entry in [2], in [4], in assay [9], in assay [10] and in [5] was “inactive” in each case.

Turning to `Cc1cccc(N)c1N`, in assay [2], the Potency is 29.6 µM (active) and inactive. The Potency entry in assay [3], in [8], in assay [4], in [9] and in assay [5] was “inactive” throughout. Besides, in assay [7], the result was inactive.

Regarding `c1ccc(N=Nc2ccccc2)cc1`, the Potency entry in [2] and in [5] was “inactive” throughout. Also, the result in [7] was inactive.

Consider `Nc1ccc(Cl)c(Cl)c1`, for which the Potency entry in [2], in [3], in [8], in assay [4] and in [5] was “inactive” each time. Besides, the call in assay [7] was inactive.
